System: 4T1
Assay: % inhibition of 4T1 cell number vs DMSO control; higher = stronger growth inhibition
Conditions: 1 µM, 3 days
Procedure, shortened: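 In 96-well imaging plates whose edge wells went unused, 3000 4T1-H2B-GFP mouse breast cancer cells per well were seeded in 2% FBS medium onto plastic, denuded lung matrix, mCAF1 fibroblast-derived matrix, Matrigel (15 μg/mL) or 0.2% gelatin. Sixteen hours on, kinase inhibitors went in at 1 μM final for 3 days before formalin fixation, DAPI staining and imaging on an INCell Analyzer 2200. Counting of GFP-positive nuclei gave cell numbers, from which percent inhibition relative to control was derived.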

[1] = substrate: lung fibroblast-derived matrix
[2] = substrate: mCAF1 fibroblast-derived matrix

CC(C)(C)c1nc2c3cc[nH]c(=O)c3c3cc(F)ccc3c2[nH]1 [JAK Inhibitor I]
% inhibition of 4T1 cell number (substrate: Matrigel): -23.5% | % inhibition of 4T1 cell number (substrate: gelatin): -101% | % inhibition of 4T1 cell number [1]: -5.54% | % inhibition of 4T1 cell number [2]: 20.7% | % inhibition of 4T1 cell number (substrate: plastic): -71.6%

CCCCCCCCCCCCCCCCn1cc[n+](Cc2ccccc2)c1C [eEF-2 Kinase Inhibitor, NH125]
% inhibition of 4T1 cell number (substrate: Matrigel): 81.5% | % inhibition of 4T1 cell number (substrate: gelatin): 78.5% | % inhibition of 4T1 cell number [1]: 52.8% | % inhibition of 4T1 cell number [2]: 83.2% | % inhibition of 4T1 cell number (substrate: plastic): 93.2%

CCCCc1c(-c2ccc(O)cc2)[nH]c2nccnc12 [Aloisine A]
% inhibition of 4T1 cell number (substrate: Matrigel): 53.4% | % inhibition of 4T1 cell number (substrate: gelatin): 38% | % inhibition of 4T1 cell number [1]: 1.62% | % inhibition of 4T1 cell number [2]: -3.45% | % inhibition of 4T1 cell number (substrate: plastic): 48.1%

NC(=O)c1ccc2nc(-c3ccc(Oc4ccc(Cl)cc4)cc3)[nH]c2c1 [Chk2 Inhibitor II]
% inhibition of 4T1 cell number (substrate: Matrigel): -26.7% | % inhibition of 4T1 cell number (substrate: gelatin): -10.9% | % inhibition of 4T1 cell number [1]: 22.1% | % inhibition of 4T1 cell number [2]: 21.5% | % inhibition of 4T1 cell number (substrate: plastic): -72.4%

Cc1cncc2cccc(S(=O)(=O)N3CCCN(C(=O)CN)C[C@@H]3C)c12 [Rho Kinase Inhibitor IV]
% inhibition of 4T1 cell number (substrate: Matrigel): -39.7% | % inhibition of 4T1 cell number (substrate: gelatin): -28.9% | % inhibition of 4T1 cell number [1]: 92.9% | % inhibition of 4T1 cell number [2]: 15.7% | % inhibition of 4T1 cell number (substrate: plastic): -103%

O=C1C(=Cc2ccc(O)cc2)C2=Nc3ccccc3C2=C1C1=C2C(=Nc3ccccc32)C(=Cc2ccc(O)cc2)C1=O [Scytonemin, Lyngbya sp.]
% inhibition of 4T1 cell number (substrate: Matrigel): 46.6% | % inhibition of 4T1 cell number (substrate: gelatin): 52.5% | % inhibition of 4T1 cell number [1]: 65.9% | % inhibition of 4T1 cell number [2]: 26.2% | % inhibition of 4T1 cell number (substrate: plastic): 39.5%

CC(C)n1cnc2c(NCc3ccccc3)nc(NCCCO)nc21 [Bohemine]
% inhibition of 4T1 cell number (substrate: Matrigel): 16.5% | % inhibition of 4T1 cell number (substrate: gelatin): 13% | % inhibition of 4T1 cell number [1]: 0.282% | % inhibition of 4T1 cell number [2]: -0.566% | % inhibition of 4T1 cell number (substrate: plastic): -30.7%

COc1cc2ncnc(Nc3ccc(O)c(Br)c3)c2cc1OC [JAK3 Inhibitor II]
% inhibition of 4T1 cell number (substrate: Matrigel): -13.3% | % inhibition of 4T1 cell number (substrate: gelatin): -52.6% | % inhibition of 4T1 cell number [1]: -6.47% | % inhibition of 4T1 cell number [2]: 25.3% | % inhibition of 4T1 cell number (substrate: plastic): -53.6%

O=C(Nc1cc(Cl)cc2c1[nH]c1cnccc12)c1cccnc1 [IKK Inhibitor X]
% inhibition of 4T1 cell number (substrate: Matrigel): 42.5% | % inhibition of 4T1 cell number (substrate: gelatin): 25.8% | % inhibition of 4T1 cell number [1]: -6.01% | % inhibition of 4T1 cell number [2]: -10% | % inhibition of 4T1 cell number (substrate: plastic): 57.7%

Cc1nc(-c2ccccc2)c(-c2ccncc2)o1
% inhibition of 4T1 cell number (substrate: Matrigel): 36.5% | % inhibition of 4T1 cell number (substrate: gelatin): 13.3% | % inhibition of 4T1 cell number [1]: 14.6% | % inhibition of 4T1 cell number [2]: -10.1% | % inhibition of 4T1 cell number (substrate: plastic): 5.64%

CC(C)[C@H](CO)Nc1nc(Nc2cc(N)cc(Cl)c2)c2ncn(C(C)C)c2n1 [Aminopurvalanol A]
% inhibition of 4T1 cell number (substrate: Matrigel): 77.4% | % inhibition of 4T1 cell number (substrate: gelatin): 71.6% | % inhibition of 4T1 cell number [1]: -15.7% | % inhibition of 4T1 cell number [2]: 41.1% | % inhibition of 4T1 cell number (substrate: plastic): 80.1%

Cn1sc(=O)n(Cc2ccccc2)c1=O [GSK-3b Inhibitor I]
% inhibition of 4T1 cell number (substrate: Matrigel): -33.1% | % inhibition of 4T1 cell number (substrate: gelatin): 10.3% | % inhibition of 4T1 cell number [1]: 9.49% | % inhibition of 4T1 cell number [2]: 21.6% | % inhibition of 4T1 cell number (substrate: plastic): -62.7%

O=Nc1c(-c2c(O)[nH]c3cc(Br)ccc23)[nH]c2ccccc12 [GSK-3 Inhibitor IX]
% inhibition of 4T1 cell number (substrate: Matrigel): -37.5% | % inhibition of 4T1 cell number (substrate: gelatin): -7.89% | % inhibition of 4T1 cell number [1]: -2.79% | % inhibition of 4T1 cell number [2]: 55.1% | % inhibition of 4T1 cell number (substrate: plastic): 42.2%

Oc1cccc(-c2nc(N3CCOCC3)c3oc4ncccc4c3n2)c1
% inhibition of 4T1 cell number (substrate: Matrigel): 22.6% | % inhibition of 4T1 cell number (substrate: gelatin): 4.53% | % inhibition of 4T1 cell number [1]: -18.2% | % inhibition of 4T1 cell number [2]: 70.3% | % inhibition of 4T1 cell number (substrate: plastic): -7.68%

CCOC(=O)c1c(C)[nH]c(/C=C2\C(=O)Nc3ccccc32)c1C [VEGF Receptor 2 Kinase Inhibitor I]
% inhibition of 4T1 cell number (substrate: Matrigel): 21.5% | % inhibition of 4T1 cell number (substrate: gelatin): -34.8% | % inhibition of 4T1 cell number [1]: -12.5% | % inhibition of 4T1 cell number [2]: -29.2% | % inhibition of 4T1 cell number (substrate: plastic): 16.8%

O=C1Nc2ccc(Cl)cc2/C1=C/c1cc(Cl)c(O)c(Cl)c1 [PKR Inhibitor, Negative Control]
% inhibition of 4T1 cell number (substrate: Matrigel): -11.8% | % inhibition of 4T1 cell number (substrate: gelatin): -80.4% | % inhibition of 4T1 cell number [1]: 86.7% | % inhibition of 4T1 cell number [2]: 8.78% | % inhibition of 4T1 cell number (substrate: plastic): -63.2%

Cn1cnc2cc3c(Nc4cccc(Br)c4)ncnc3cc21
% inhibition of 4T1 cell number (substrate: Matrigel): 5.46% | % inhibition of 4T1 cell number (substrate: gelatin): -49.9% | % inhibition of 4T1 cell number [1]: -0.216% | % inhibition of 4T1 cell number [2]: -36.5% | % inhibition of 4T1 cell number (substrate: plastic): -21.9%

Nc1nccc(-c2c(-c3ccc(F)cc3)ncn2C2CCNCC2)n1
% inhibition of 4T1 cell number (substrate: Matrigel): -17.8% | % inhibition of 4T1 cell number (substrate: gelatin): -10.4% | % inhibition of 4T1 cell number [1]: 11.7% | % inhibition of 4T1 cell number [2]: 29.5% | % inhibition of 4T1 cell number (substrate: plastic): -59.1%

CC[n+]1c(/C=C/N(C)c2ccccc2)n(-c2ccccc2)c2ccc(-c3nc4ccccc4s3)cc21 [Akt Inhibitor IV]
% inhibition of 4T1 cell number (substrate: Matrigel): 53.2% | % inhibition of 4T1 cell number (substrate: gelatin): 56.7% | % inhibition of 4T1 cell number [1]: -4.76% | % inhibition of 4T1 cell number [2]: 92.1% | % inhibition of 4T1 cell number (substrate: plastic): 78.2%

O=C(Nc1ccc(Cl)cc1)c1ccccc1NCc1ccncc1 [VEGF Receptor Tyrosine Kinase Inhibitor II]
% inhibition of 4T1 cell number (substrate: Matrigel): 28.8% | % inhibition of 4T1 cell number (substrate: gelatin): -12.3% | % inhibition of 4T1 cell number [1]: 79.7% | % inhibition of 4T1 cell number [2]: 0.43% | % inhibition of 4T1 cell number (substrate: plastic): 17.2%

O=C1c2ccccc2-c2n[nH]c3cccc1c23 [JNK Inhibitor II]
% inhibition of 4T1 cell number (substrate: Matrigel): -51.1% | % inhibition of 4T1 cell number (substrate: gelatin): -11.8% | % inhibition of 4T1 cell number [1]: -2.64% | % inhibition of 4T1 cell number [2]: 27.7% | % inhibition of 4T1 cell number (substrate: plastic): -62.6%

COc1ccc2c(c1)c(C1=C(c3c[nH]c4ccccc34)C(=O)NC1=O)cn2CCCN(C)C
% inhibition of 4T1 cell number (substrate: Matrigel): -19.1% | % inhibition of 4T1 cell number (substrate: gelatin): -76.7% | % inhibition of 4T1 cell number [1]: -27.2% | % inhibition of 4T1 cell number [2]: 11.8% | % inhibition of 4T1 cell number (substrate: plastic): -63.4%

O=C1NC(=O)C(c2cn(CCCO)c3ncccc23)=C1c1cnccn1 [GSK-3b Inhibitor XI]
% inhibition of 4T1 cell number (substrate: Matrigel): 26.7% | % inhibition of 4T1 cell number (substrate: gelatin): 30.4% | % inhibition of 4T1 cell number [1]: 0.393% | % inhibition of 4T1 cell number [2]: 15.6% | % inhibition of 4T1 cell number (substrate: plastic): 44.6%

— the supplement of paper PMC8269313
